{"source": "PubChem BioAssay (EPA / NIEHS)", "note": "Active and inactive are the calls of the source. The calls were made as follows: active = hit-call score of the fitted dose curve at least 0.9, where 1 is the maximum; inactive = score below 0.9."}
{"read-out": "Nuclear factor erythroid 2-related factor 2 (Homo sapiens) (UniProt Q16236)", "assay": "LTEA_HepaRG_NFE2L2: Life Technologies and Expression Analysis (LTEA) Assay for Nuclear factor erythroid 2-related factor 2 (NFE2L2) Transcription Factor using HepaRG (AID 2283527);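 as to outcome: TaqMan qRT-PCR transcript level normalised to ACTB GAPDH and POLR2A housekeeping genes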", "conditions": "mRNA level, 48 h; actives raise or lower the signal", "protocol": "LTEA_HepaRG is a cell based, multiplexed-readout assay that uses HepaRG, a human liver cell line, with measurements taken at 48 hours after chemical dosing on a 96-well plate.LTEA_HepaRG_NFE2L2 is one of 102 assay component(s) measured in the LTEA HepaRG cell culture assay. It is a marker of Inflammation/injury.Data from the assay component LTEA_HepaRG_NFE2L2 was analyzed into 1 endpoint. This assay endpoint, LTEA_HepaRG_NFE2L2, was analyzed with bidirectional fitting relative to DMSO as the negative control and baseline of activity. Using a type of inducible reporter, measures of mRNA induction for gain or loss-of-signal activity can be used to understand regulation of transcription factor activity. To generalize the intended target to other relatable targets, this assay endpoint is annotated to the dna binding intended target family, where the subfamily is basic leucine zipper.\nA total of 1060 chemcials from the ToxCast library were tested in eight-point concentration-response experiments. Cell culture and cytotoxicity assays were conducted at Thermo Fisher Scientific's Custom Services facility (Madison, WI). A single lot of human HepaRG cells (Thermo Fisher Scientific, Frederick, MD) was used for the cell culture experiments. 96-well format collagen type I coated plates of human HepaRG cells were prepared using established methods. Briefly, cryopreserved HepaRG cells were thawed, plated at a density of approximately 100,000 cells/well in HepaRG Thaw, Plate, and General Purpose media (HPRG770, Thermo Fisher Scientific), and incubated for 48 hours. 0.5% DMSO was selected as vehicle control to balance the requisite need of DMSO in HepaRG cultures to maintain differentiation (for example, baseline metabolism, proportions of hepatocytes vs. cholangiocytes), while enabling further hepatic receptor pathway activation (for example, PXR and CAR) in response to chemical exposure. 48 hours after plating, the culture medium was replaced with HepaRG Serum-Free Incudtion Media. Cells were exposed to each test chemical in duplicate and maintained in CO2 incubators for another 48 hours. Chemical plates were thawed to room temperature and 200x concentrations of treatment groups were prepared. 8-point conentration-reponse curves were made with the highest exposure at 100 uM, followed by half-log dilutions, all in 0.5% DMSO. Each test plate contained variouse controls, induction positive controls (1mM phenobarbital), cytotoxicity positive controls ([…] aflatoxin B1), vehicle controls (0.5% DMSO), and total lysis controls (0.5% DMSO). Cell morphology images were taken using an Essen IncuCyte FLR automated microscope, with six 96-well plates imaged in about 24 minutes. Images were captured and exported and JPEG files. Spent culture media was transfered to black-well plates for the LDH assay, and remaining media was sorted at -80 C for later use. Cells were treated with RLT buffer and frozen until shipped for gene expression analysis. Total RNA was isolated from the cell suspension in 75 uL of Buffer RLT (Qiagen, Germantown, MD 20874) by Quintiles/Expression Analysis (Durham, NC) using a custom isolation procedure. Total RNA from each plate well was transferred to a preamplification plate. Fluidigm's 96.96 Dynamic ArrayTM (Fluidigm, Amsterdam, the Netherlands) technology was used for gene expression analyses by quantitative reverse transcription polymerase chain reaction (qRT-PCR, performed by Quintiles/Expression Analysis, Durham, NC)89. Standard TaqManTM Assays (Applied Biosystems/ThermoFisher Scientific, Foster City, CA) were used to assess the expression of 93 genes selected based on their selectivity and sensitivity to important hepatic receptors known to be modulated by environmental chemicals; importance in human hepatocyte functionality; and hepatotoxicity. […]"}
{"smiles": "O=C(N[C@@H](Cc1ccccc1)[C@@H](O)C(=O)N1C[C@@H](O)[C@@H](O)C1)c1cc2cc(Cl)ccc2[nH]1", "outcome": "inactive"}
{"smiles": "Cc1cccc([N+](=O)[O-])c1C", "outcome": "inactive"}
{"smiles": "CCCCCCCCCCC", "outcome": "inactive"}
{"smiles": "COc1ccc2c(c1)c(CC(=O)O)c(C)n2C(=O)c1ccc(Cl)cc1", "outcome": "inactive"}
{"smiles": "Cc1oc(-c2ccccc2)nc1CCOc1cccc2c1ccn2CCC(=O)O", "AC50": "74.8 µM (active)"}
{"smiles": "OC[C@@H](O)[C@@H](O)[C@H](O)[C@H](O)CO", "outcome": "inactive"}
{"smiles": "Clc1cc(Cl)c(Cl)cc1Cl", "outcome": "inactive"}
{"smiles": "CC(=O)C(C)=CC1C(C)=CCCC1(C)C", "note": "(stereo not given)", "outcome": "inactive"}
{"smiles": "CCCCCCCCCCCCCO", "outcome": "inactive"}
{"smiles": "CC(CO)OC(C)CO", "note": "(stereo not given) (tested in a mixture with another compound)", "outcome": "inactive"}
{"smiles": "CC(C)c1ccc(C(=O)N=C(N)N)cc1S(C)(=O)=O", "AC50": "7.8 µM (active)"}
{"smiles": "Oc1ccc2c(c1)OC[C@@H](N1CCC(O)(c3ccc(F)cc3)CC1)[C@H]2O", "outcome": "inactive"}
{"smiles": "CC(=O)Oc1ccccc1C(=O)O", "outcome": "inactive"}
{"smiles": "NCCO", "outcome": "inactive"}
{"smiles": "Cc1cc(=O)[nH]c(=S)[nH]1", "outcome": "inactive"}
{"smiles": "CCc1c(C(=O)NN2CCCCC2)nn(-c2ccc(Cl)cc2Cl)c1-c1ccc(Br)cc1", "AC50": "72.4 µM (active)"}
{"smiles": "CC1(C)NC(=O)NC1=O", "outcome": "inactive"}
{"smiles": "CCOC(=O)C(C)(C)Oc1ccc(Cl)cc1", "outcome": "inactive"}
{"smiles": "Cc1ccc(C)c(C)c1", "outcome": "inactive"}
{"smiles": "CNC(=O)[C@H]1O[C@@H](n2cnc3c(NCc4cc(Cl)ccc4OCc4cc(C)no4)ncnc32)[C@H](O)[C@@H]1N", "outcome": "inactive"}
{"smiles": "Cc1ccc(Cl)cc1", "outcome": "inactive"}
{"smiles": "CCOC(=O)CCC(=O)OCC", "outcome": "inactive"}
{"smiles": "COC(=O)c1ccc(O)cc1", "outcome": "inactive"}
{"smiles": "COc1ccc(C)cc1N", "outcome": "inactive"}
{"smiles": "C[C@]12C=CC(=O)C=C1CC[C@@H]1[C@@H]2C(=O)C[C@@]2(C)[C@H]1CC[C@]2(O)C(=O)CO", "outcome": "inactive"}
{"smiles": "C=CCc1ccc(O)c(OC)c1", "outcome": "inactive"}
{"smiles": "NC(=O)Cn1c(=O)cc(CCN2CCN(c3nccc4sccc34)CC2)c2ccc(F)cc21", "outcome": "inactive"}
{"smiles": "CCCCC(CC)COC(=O)CC(C(=O)OCC(CC)CCCC)S(=O)(=O)O", "note": "(stereo not given)", "outcome": "inactive"}
{"smiles": "Oc1ccc2ccccc2c1N=Nc1ccccc1", "AC50": "1.5 µM (active)"}
{"smiles": "COc1cc(S(=O)(=O)O)c(C)cc1N=Nc1c(O)ccc2cc(S(=O)(=O)O)ccc12", "outcome": "inactive"}
{"smiles": "CC1(C)CC(N=C=O)CC(C)(CN=C=O)C1", "note": "(stereo not given)", "outcome": "inactive"}
{"smiles": "C=CCOC(=O)c1ccccc1C(=O)OCC=C", "outcome": "inactive"}
{"smiles": "CCCCCCC(=O)OCC", "outcome": "inactive"}
{"smiles": "COc1ccc(S(=O)(=O)N2C(=O)[C@@](c3ccccc3OC)(N3C[C@H](O)C[C@H]3C(=O)N(C)C)c3cc(Cl)ccc32)c(OC)c1", "AC50": "83.2 µM (active)"}
{"smiles": "Cc1ccc(C(C)C)c(O)c1", "outcome": "inactive"}
{"smiles": "Cc1ccc2ncccc2c1", "outcome": "inactive"}
{"smiles": "O=C(O)Cc1ccccc1Nc1c(Cl)cccc1Cl", "outcome": "inactive"}
{"smiles": "Cc1cc(NC(=O)C(=O)O)cc(C)c1Oc1ccc(O)c2c1CCC2", "outcome": "inactive"}
{"smiles": "Cc1c(C(=O)O)c(O)cc2c1C(=O)c1c(O)c([C@@H]3O[C@H](CO)[C@@H](O)[C@H](O)[C@H]3O)c(O)c(O)c1C2=O", "outcome": "inactive"}
{"smiles": "CCCCCCCCCCCCCCCC", "outcome": "inactive"}
